In PubChem BioAssay (NCATS):
“And” between values parts separate entries of the source, which are not always exact repeats. Identical values can stand only once. Results filed as inconclusive are left out. Where a call stands in place of a potency, no number is given. The source made the active and inactive calls. Unless noted, calls follow the shape of the dose curve; as a rule, active = well fitted curve in the direction sought with a large enough effect; inconclusive = small, poorly fitted or top-dose-only effect, or another doubt; inactive = no such curve, though single readings can be large; an effect the other way counts as inactive or inconclusive.

How the values were obtained:
[1] = target: Calcium and integrin-binding protein 1 (Homo sapiens) (UniProt Q99828); assay: Primary qHTS for Identification of Calcium Integrin Binding Protein 1 (CIB1) Competitor (AID 1508620);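 also: GST tagged CIB1 binding a fluorescein labelled alphaIIb integrin peptide tracer; top concentration of the series differs between compounds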
Outline: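 Fluorescence polarization competition: GST-tagged CIB1 (1 uM final) preincubated with compound 15 min at room temperature, then FITC-labelled alphaIIb peptide (100 nM final) added. After 15 min at room temperature, polarization read at Ex 480/Em 540.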

[2] = target: Cytochrome P450 2D6 (Homo sapiens) (UniProt P10635); assay: Cytochrome P450 family 2 subfamily D member 6 (CYP2D6) small molecule antagonists: luciferase biochemical (cell-free) qHTS assay (AID 1645840; active = well fitted curve in the direction sought with a large enough effect in the repeat runs; an effect the other way counts as inactive or inconclusive; also: nearly all actives have a fitted effect of over 55% in size; also: potency is read from the fitted curve at half-maximal effect)
Outline: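 P450-Glo CYP2D6 system: proluciferin substrate converted by enzyme to luciferin, read by luminescence proportional to activity. Enzyme-substrate mix with compound 10 min at room temperature, then NADPH regeneration 1 h before detection reagent.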

[3] = target: Cytochrome P450 2C9 (Homo sapiens) (UniProt P11712); assay: Cytochrome P450 family 2 subfamily C member 9 (CYP2C9) small molecule antagonists: luciferase biochemical (cell-free) qHTS assay (AID 1645842; active = well fitted curve in the direction sought with a large enough effect in the repeat runs; an effect the other way counts as inactive or inconclusive; also: nearly all actives have a fitted effect of over 55% in size; also: potency is read from the fitted curve at half-maximal effect)
Outline: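 P450-Glo CYP2C9 system: proluciferin substrate with enzyme in mix containing 0.4% BSA, 10 min at room temperature, then NADPH regeneration solution added and incubated 1 h at 37C. Detection reagent stopped reaction; luminescence read after 20 min as RLU.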

[4] = Primary qHTS for inhibitors of nuclear receptor binding SET domain protein 2 (NSD2) in an isogenic RCH-ACV NSD2 p.E1099K mutant (9B) (AID 1645876); also: nearly all actives have a fitted effect of over 70% in size; also: potency is read from the fitted curve at half-maximal effect

Cytochrome P450 2C9 (Homo sapiens), sequence (P11712 whole entry, looked up): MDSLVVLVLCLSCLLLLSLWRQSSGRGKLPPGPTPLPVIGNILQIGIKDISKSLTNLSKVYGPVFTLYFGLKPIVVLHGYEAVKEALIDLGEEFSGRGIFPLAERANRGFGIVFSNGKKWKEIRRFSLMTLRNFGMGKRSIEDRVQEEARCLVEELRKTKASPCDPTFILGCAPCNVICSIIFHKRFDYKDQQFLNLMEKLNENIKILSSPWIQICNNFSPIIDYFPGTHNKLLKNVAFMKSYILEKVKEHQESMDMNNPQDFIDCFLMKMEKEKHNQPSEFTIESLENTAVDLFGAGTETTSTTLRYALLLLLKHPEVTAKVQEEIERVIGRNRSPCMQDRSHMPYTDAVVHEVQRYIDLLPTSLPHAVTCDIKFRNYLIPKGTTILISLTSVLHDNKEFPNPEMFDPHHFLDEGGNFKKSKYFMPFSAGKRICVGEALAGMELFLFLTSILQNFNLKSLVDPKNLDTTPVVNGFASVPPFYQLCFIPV
Cytochrome P450 2D6 (Homo sapiens), sequence (P10635 whole entry, looked up): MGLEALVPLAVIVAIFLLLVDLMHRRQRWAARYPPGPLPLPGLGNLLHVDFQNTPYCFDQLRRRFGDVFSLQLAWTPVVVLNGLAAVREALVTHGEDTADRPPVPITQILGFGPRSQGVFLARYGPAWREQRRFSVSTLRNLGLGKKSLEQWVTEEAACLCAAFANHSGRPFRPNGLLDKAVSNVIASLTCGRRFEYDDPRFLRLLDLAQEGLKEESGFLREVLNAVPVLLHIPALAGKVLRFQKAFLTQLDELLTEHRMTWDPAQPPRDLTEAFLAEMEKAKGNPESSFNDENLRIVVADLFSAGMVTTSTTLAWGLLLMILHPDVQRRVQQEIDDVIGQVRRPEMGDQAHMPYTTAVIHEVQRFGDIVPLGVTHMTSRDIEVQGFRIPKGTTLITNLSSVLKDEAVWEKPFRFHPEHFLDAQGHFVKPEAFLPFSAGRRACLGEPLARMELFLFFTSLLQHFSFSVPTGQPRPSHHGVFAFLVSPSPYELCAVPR
Calcium and integrin-binding protein 1 (Homo sapiens), sequence (Q99828 whole entry, looked up): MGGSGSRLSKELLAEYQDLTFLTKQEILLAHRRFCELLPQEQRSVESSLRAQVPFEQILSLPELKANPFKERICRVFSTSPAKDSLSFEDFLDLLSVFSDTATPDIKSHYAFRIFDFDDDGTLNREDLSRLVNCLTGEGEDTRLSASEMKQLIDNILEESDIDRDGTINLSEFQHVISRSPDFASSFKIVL

Structure (SMILES): CC(C)(C)c1cc(Br)cc([C@H](CC(=O)O)NC(=O)CNC(=O)c2cc(O)cc(NC3=NCC(O)CN3)c2)c1 (some centres undefined)
- Potency [1]: inactive
- Potency [2]: inactive
- Potency [3]: inactive
- Potency [4]: inactive

Structure (SMILES): CCO[C@@H]1OC(=O)C[C@@H]1NC(=O)[C@@H]1CCCN1C(=O)[C@@H](NC(=O)c1ccc(N)c(Cl)c1)C(C)(C)C
- Potency [1]: inactive
- Potency [2]: inactive
- Potency [3]: inactive
- Potency [4]: inactive

Structure (SMILES): CC(C)S(=O)(=O)N[C@H]1CCOC[C@@H]1c1ccc(-c2ccc(C#N)s2)cc1
- Potency [1]: inactive
- Potency [2]: 10.7 µM (active)
- Potency [3]: 0.213 µM (active)
- Potency [4]: inactive

Structure (SMILES): CC(NC(=O)CCc1nc2ccccc2c(=O)[nH]1)c1ccccc1 (centres undefined)
- Potency [1]: inactive
- Potency [2]: inactive
- Potency [3]: inactive
- Potency [4]: inactive

Structure (SMILES): CC[C@@H](N)CNc1ccnc(-c2cc(-c3cnn(C)c3)ccc2O)n1
- Potency [1]: inactive
- Potency [2]: 9.52 µM (active)
- Potency [3]: 13.5 µM (active)
- Potency [4]: 1.29 µM (active)

Structure (SMILES): Cc1ccc(C)c(OCCn2cc(C(=O)O)c3ccccc32)c1
- Potency [1]: inactive
- Potency [2]: inactive
- Potency [3]: 13.5 µM (active)
- Potency [4]: inactive

Structure (SMILES): CC1(C)CC(NC(=O)C(=O)Nc2ccc(Br)cc2)CC(C)(C)N1
- Potency [1]: inactive
- Potency [2]: inactive
- Potency [3]: inactive
- Potency [4]: 8.17 µM (active)

Structure (SMILES): COC(=O)CC1CC(c2ccc(O)cc2)=NO1 (centres undefined)
- Potency [1]: inactive
- Potency [2]: inactive
- Potency [3]: inactive
- Potency [4]: inactive

Structure (SMILES): CN(C)c1nc(NC2CCC(NCCc3ccc(Br)cc3OC(F)(F)F)CC2)nc2ccccc12 (centres undefined)
- Potency [1]: inactive
- Potency [2]: 2.68 µM (active)
- Potency [3]: 7.56 µM (active)
- Potency [4]: 3.65 µM (active)

Structure (SMILES): C[C@@H]1CN(Cc2ccccc2)C[C@H]1c1nc2c(cnn2C2CCOCC2)c(=O)[nH]1
- Potency [1]: inactive
- Potency [2]: inactive
- Potency [3]: inactive
- Potency [4]: inactive

Structure (SMILES): COC(=O)N1CCC(n2ncc3c(N4CCOCC4)nc(-c4ccc(NC(=O)Nc5ccc(CO)cc5)cc4)nc32)CC1
- Potency [1]: inactive
- Potency [2]: 8.49 µM (active)
- Potency [3]: 6.74 µM (active)
- Potency [4]: 0.0163 µM (active)

Structure (SMILES): Cc1cccc(C)c1OCc1cc(C(=O)N2CCC(c3ccncc3)CC2)no1
- Potency [1]: inactive
- Potency [2]: 1.2 µM (active)
- Potency [3]: 0.338 µM (active)
- Potency [4]: 10.3 µM (active)

Structure (SMILES): CN(c1ccccc1CNc1nc(Nc2ccc3c(c2)CC(=O)N3)ncc1C(F)(F)F)S(C)(=O)=O
- Potency [1]: inactive
- Potency [2]: 23.9 µM (active)
- Potency [3]: 1.51 µM (active)
- Potency [4]: 1.29 µM (active)

Structure (SMILES): CNC(=O)c1ccccc1Nc1nc(Nc2ccc(N3CCNCC3)cc2)ncc1Cl
- Potency [1]: inactive
- Potency [2]: inactive
- Potency [3]: 6.01 µM (active)
- Potency [4]: 0.103 µM (active)

Structure (SMILES): O=C(CCCCN1CCOCC1)Nc1ccc(-c2cccnc2)cc1
- Potency [1]: inactive
- Potency [2]: 6.01 µM (active)
- Potency [3]: inactive
- Potency [4]: inactive

Structure (SMILES): Cc1cccc(/C=N/Nc2cc(N3CCOCC3)n3nc(-c4ccncc4)cc3n2)c1
- Potency [1]: inactive
- Potency [2]: 3.79 µM (active)
- Potency [3]: 1.34 µM (active)
- Potency [4]: 0.578 µM (active)

Structure (SMILES): CCC(Nc1ncnc2nc[nH]c12)c1nc2cccc(F)c2c(=O)n1-c1ccccc1 (centres undefined)
- Potency [1]: inactive
- Potency [2]: inactive
- Potency [3]: 13.5 µM (active)
- Potency [4]: 0.0728 µM (active)

Structure (SMILES): Cc1cc(C(=O)Nc2cccc(C(=O)Nc3cccc(C(F)(F)F)c3)c2)on1
- Potency [1]: inactive
- Potency [2]: inactive
- Potency [3]: 3.79 µM (active)
- Potency [4]: inactive

Structure (SMILES): CC(Oc1ccc2[nH]nc(/C=C/c3cnn(CCO)c3)c2c1)c1c(Cl)cncc1Cl (centres undefined)
- Potency [1]: inactive
- Potency [2]: 2.39 µM (active)
- Potency [3]: 0.536 µM (active)
- Potency [4]: 0.115 µM (active)

Structure (SMILES): CC(C)(F)C[C@@H](N[C@@H](c1ccc(-c2ccc(S(C)(=O)=O)cc2)cc1)C(F)(F)F)C(=O)NC1(C#N)CC1
- Potency [1]: inactive
- Potency [2]: 2.68 µM (active)
- Potency [3]: 19 µM (active)
- Potency [4]: inactive

Structure (SMILES): Cc1onc(C(=O)N2CCN(C(c3ccc(Cl)cc3)c3ccc(Cl)cc3)CC2)c1[N+](=O)[O-]
- Potency [1]: inactive
- Potency [2]: inactive
- Potency [3]: 5.35 µM (active)
- Potency [4]: 0.23 µM (active)

Structure (SMILES): C[C@@H]1CN(Cc2ncccn2)C[C@H]1c1nc2c(cnn2C2CCOCC2)c(=O)[nH]1
- Potency [1]: inactive
- Potency [2]: inactive
- Potency [3]: inactive
- Potency [4]: inactive

Structure (SMILES): COc1ncc(Nc2ncc([C@H](C)N3CCN(S(C)(=O)=O)CC3)cc2-c2nc(C)nc(N)n2)cc1F
- Potency [1]: inactive
- Potency [2]: inactive
- Potency [3]: 12 µM (active)
- Potency [4]: 5.8 nM (active) and 5.9 nM (active)

Structure (SMILES): NC(=O)c1cnc(NCCc2ccc(O)c(Cl)c2)nc1NCc1ccccc1
- Potency [1]: inactive
- Potency [2]: 15.1 µM (active)
- Potency [3]: 6.74 µM (active)
- Potency [4]: 1.29 µM (active)

Structure (SMILES): O=C(O)c1ccccc1NC(=O)N1CCC(c2ccccc2C(F)(F)F)CC1
- Potency [1]: inactive
- Potency [2]: inactive
- Potency [3]: 0.849 µM (active)
- Potency [4]: inactive

Structure (SMILES): O=C1N=C(N2CCOCC2)CN1c1ccc(Cl)cc1
- Potency [1]: inactive
- Potency [2]: inactive
- Potency [3]: inactive
- Potency [4]: inactive
